Among all 87,000 compounds or so, about 360 (0.41%) were called active. Cut-off read from the data, not from the text of the source: active = cytotoxicity above about 50%; inactive = the rest. This excerpt belongs to a sample that is enriched for actives.

This assay in a line: cytotoxicity in HT1080 fibrosarcoma cells, cell-based, fluorescence readout (AID 620).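 Note: cells exposed to compound overnight then 4 h with Alamar Blue; 0% = vehicle DMSO and 100% = killing control.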 The settings on record: HT1080 viability, at 10 µM, hits give high values.
Turning to `C=CCn1c(SCc2c(C)noc2C)nc2ccccc2c1=O`, the cytotoxicity was 60.3% (active).
The value for `CS(=O)(=O)N1CCCC(C(=O)NCCCN2CCc3ccccc3C2)C1` (stereo not given) was -1.1% (inactive); that for `CCNC(=O)CSc1nnc(-c2ccc(OC)cc2)n1CC(C)C` was -18.3% (inactive).
To `CCOC(=O)N1CCC(NC(=O)C2CCCN(S(=O)(=O)c3ccc4c(c3)oc(=O)n4C)C2)CC1` (stereo not given) belongs -2.4% (inactive); to `COc1cc(C2C(C#N)=C(N)Oc3cc(O)ccc32)cc(OC)c1OC` (stereo not given), 64.7% (active); to `COc1ccc(C2=NOC(C(=O)NC(C)C)C2)cc1` (stereo not given), -5.6% (inactive).
The value for `N#CC(c1ccccc1)c1ccc2c(C(F)(F)F)cc(C(F)(F)F)nc2n1` (stereo not given) was -4.8% (inactive); that for `N#CC1C(C#N)N2CCCN2C1c1ccc(Cl)cc1` (stereo not given) was -17.9% (inactive).
As for `O=C(NCC(c1ccc(F)cc1)N1CCOCC1)c1ccc(Br)o1` (stereo not given), the cytotoxicity is -5.4% (inactive).
As to `O=C(c1c[nH]c2ccc(F)cc2c1=O)N1CCCCCC1`, the cytotoxicity is 67.1% (active).
For the molecule `Cc1ccc2nc(N/N=C\c3ccc([N+](=O)[O-])o3)nc(-c3ccccc3)c2c1`, the cytotoxicity is 13.6% (inactive).
The value for `CCCOc1ccc(Br)cc1/C=N/O` was -13% (inactive).
The value for `CCN(CC)S(=O)(=O)c1cccc(-c2nnc(SCC(=O)NC3CCCC3)n2N)c1` was -9.2% (inactive); that for `CCCn1c(=O)c2ccccc2n2c(SCC(=O)c3cc(C)n(CC4CCCO4)c3C)nnc12` (stereo not given) was 6.6% (inactive).
To `COC(=O)c1ccc(C(=O)OC)c(NC(=O)CSc2nc(-c3ccco3)cc(C(F)(F)F)n2)c1` belongs 5.6% (inactive); to `CCOC(=O)N1CCN(C(=O)c2ccccc2-c2ccccc2)CC1`, 58.5% (active); to `O=S(=O)(Nc1cccc2ncccc12)c1cccs1`, 85% (active).
On to `Cc1ccccc1NC(=O)CN1C(=O)NC2(CCCCC2)C1=O`, for which the cytotoxicity is 10% (inactive).
To `COC(=O)CN(Cc1ccco1)S(=O)(=O)c1ccccc1` belongs 1.2% (inactive); to `Cc1noc(C)c1CSc1nc2[nH]ncc2c(=O)n1-c1ccccc1`, 60.4% (active).
Turning to `CCOc1ccccc1C(=O)N1CCOCC1`, the cytotoxicity was -16.5% (inactive).
The value for `CN(C)c1ccc(-c2nn3c(-c4ccncc4)nnc3s2)cc1` was 0.5% (inactive); that for `O=C(O)C1CC=CCC1C(=O)N1CCc2ccccc21` (stereo not given) was -3.6% (inactive).
To `COc1ccccc1/C=N/n1c(C)nnc1-n1nc(C)cc1C` belongs 9.8% (inactive); to `CC(=O)N1C(=O)C2(C(C#N)=C(N)Oc3n[nH]c(-c4ccccn4)c32)c2ccccc21` (stereo not given), 6.9% (inactive).
To `COc1ccccc1-c1cc(C(=O)Nc2cccnc2)no1` belongs 58.1% (active); to `COc1ccccc1N1CCN(C(=O)c2cc3sccc3n2C)CC1`, -5.4% (inactive).
As to `Cc1ccccc1Cc1c(C)nc2nc(SCC(=O)NCc3ccco3)nn2c1C`, the cytotoxicity is -13.4% (inactive).
To `O=S(=O)(c1ccc2c(c1)nc(COc1ccc(Cl)cc1)n2CC1CCCO1)N1CCOCC1` (stereo not given) belongs 96.6% (active); to `Cn1c(SCc2ccccc2Cl)nc2ccccc21`, 30.7% (inactive); to `CCc1c(C)nc2ncnn2c1NCCc1ccccc1`, -9.2% (inactive).
`O=C(c1ccc(F)cc1)C(CN1CCOCC1)c1ccccc1` (stereo not given): the cytotoxicity was 61% (active).
With `COC(=O)c1ccccc1S(=O)(=O)Nc1ccc(OC)nc1`, the cytotoxicity is 13% (inactive).
The value for `O=C(Nc1ccccc1)N1CCCC2CCCCC21` (stereo not given) was 6.5% (inactive); that for `Cc1ccc(-c2cc(NC(=O)CCl)n(-c3ccccc3)n2)cc1` was 60.4% (active); that for `COc1cc2c(cc1OC)C1C/C(=N\O)C(CC(C)C)CN1CC2` (stereo not given) was -13.4% (inactive).
To `O=C(c1ccc(Cl)c(S(=O)(=O)NCc2ccco2)c1)N1CCN(c2ccccc2F)CC1` belongs 5.8% (inactive); to `Cn1cc(Cl)c(C(=O)N/N=C/c2ccc(OS(=O)(=O)c3ccccc3)cc2)n1`, 6.3% (inactive).
The value for `COc1cc(C2=NOC(C(=O)NCc3ccc(F)cc3)C2)cc(OC)c1OC` (stereo not given) was 64.5% (active); that for `CC(CN1CCOCC1)C(=O)c1ccccc1` (stereo not given) was -9.8% (inactive).
As for `Cc1cccc2cc3c(N)c(C#N)sc3nc12`, the cytotoxicity is 2.6% (inactive).
The value for `COc1cc(CNc2ccc(C)c(C)c2)cc(OC)c1OC` was 54.5% (active); that for `COc1cc(CNc2ccccc2SC)cc(OC)c1OC` was -30.4% (inactive); that for `CNC(=O)CN1C(=O)CSc2ncccc21` was -11.8% (inactive).
To `Cc1cc(=O)oc2cc(OCC3CC(c4ccccc4Cl)=NO3)ccc12` (stereo not given) belongs 63.5% (active); to `Cn1c(Cn2nnc3ccccc32)nnc1SCC(=O)NCc1ccc2c(c1)OCO2`, -4.4% (inactive); to `CS(=O)(=O)N(CC(=O)N1CCN(c2ccccc2)CC1)C1CCCCC1`, -5.1% (inactive).
The value for `CC1=C(C)/C(=N/OC(=O)c2cccc([N+](=O)[O-])c2)C=CC1=O` was 7.5% (inactive); that for `Clc1ccccc1-c1nnc2sc(-c3ccncc3)nn12` was -1.3% (inactive); that for `COc1cc(C2C(C#N)=C(N)Oc3cc(O)ccc32)cc2c1OCO2` (stereo not given) was -6.6% (inactive).
Turning to `CCn1c(SCc2ccccc2)nnc1-c1ccc(S(=O)(=O)N2CCCCC2)cc1`, the cytotoxicity was -8.1% (inactive).
Consider `COc1ccc(OC)c(Nc2cc(C)nc3ccccc23)c1`, for which the cytotoxicity was 20.6% (inactive).
The value for `COc1ccc(N2CCN(Cc3nc4c(c(=O)n(C)c(=O)n4C)n3CCc3ccccc3)CC2)cc1` was 0.1% (inactive).
In the case of `CC(=C/c1ccccc1)/C=N/NC(=O)c1cnccn1`, the cytotoxicity was -7.1% (inactive).
Take `CCOC(=O)c1c(C)[nH]c(C)c1C(=O)CSc1nnc(-c2ccc(OC(F)F)cc2)o1`: the cytotoxicity is 0.8% (inactive).
The value for `Cc1cc(C(=O)NCCCN2CCOCC2)n(-c2ccccc2)n1` was -1.5% (inactive); that for `CCC(=O)Nc1nonc1-c1nc2ccccc2n1CC(C)C` was 2.9% (inactive); that for `Cc1ccc(C(C#N)c2ccc3c(C(F)(F)F)cc(C(F)(F)F)nc3n2)cc1` (stereo not given) was -12.2% (inactive).
With `COc1cc(C)nc(N2CCCC(C(=O)NC3CCC(C)CC3)C2)n1` (stereo not given), the cytotoxicity was -9.4% (inactive).
The value for `COc1ccc(OC)c(C2CC(=O)c3c([nH]c(C(=O)OC(C)C)c3C)C2)c1` (stereo not given) was 10.6% (inactive).
The value for `O=C(NCc1ccco1)C(C(=O)c1ccc(F)cc1)n1ccccc1=O` (stereo not given) was -0.6% (inactive).
Consider `CCCOc1c(OC)cccc1C1CC(=O)Nc2cc3c(cc21)OCCO3` (stereo not given), for which the cytotoxicity was -3.5% (inactive).
For the molecule `Cc1nn(Cc2n[nH]c(=S)n2Cc2ccccc2)c(C)c1Cl`, the cytotoxicity was -7% (inactive).
`Cc1ccc(NS(=O)(=O)c2ccccc2Cl)c2c1CC(C)(C)O2`: the cytotoxicity was 62.3% (active).
The value for `CCOC(=O)c1[nH]c(C)c(C(=O)N2CCc3ccccc32)c1C` was 57.9% (active); that for `COc1ccccc1-c1cc(C(F)(F)F)nc(S(=O)(=O)CCCC(=O)N2CCCCC2C)n1` (stereo not given) was 18.6% (inactive).
Consider `CC1=NN(S(=O)(=O)c2ccc(F)cc2)C(=O)c2ccccc2O1`, for which the cytotoxicity is 0.4% (inactive).
To `c1ccc(CSc2ncccn2)cc1` belongs 4.3% (inactive).
Regarding `CCOc1ccc(S(=O)(=O)N2CCN(C)CC2)c(C)c1C`, the cytotoxicity was 11.2% (inactive).
Consider `CCn1c(SCC(=O)c2ccc(NS(=O)(=O)c3ccccc3)cc2)nnc1-c1cccs1`, for which the cytotoxicity is -0.1% (inactive).
The value for `COc1ccccc1NC(=O)c1oc2ccccc2c1NC(=O)c1cc(OC)c(OC)c(OC)c1` was 50% (active).
The value for `CCCCCCSC1=C(C#N)C(c2ccc(C)o2)CC(=O)N1` (stereo not given) was 29.7% (inactive).
The value for `CCOc1cc(C(=O)N2CCc3cc(OC)c(OC)cc3C2)ccc1OC(F)F` was 59.3% (active).
Turning to `O=C(Nc1ccc(N2CCOCC2)c(Cl)c1)c1ccc(F)cc1`, the cytotoxicity is 56.2% (active).
To `C=CCN=C(NC#N)SCCc1ccccc1` belongs -4.6% (inactive).
The value for `C=C(C)COc1ccc(-c2n[nH]c(C)c2-c2ccc(Br)cc2)c(O)c1` was 50.7% (active).
To `COc1ccc(CC(=O)c2ccccc2C(=O)O)cc1` belongs -0.2% (inactive).
In the case of `CC1CCCCN1CCn1c(=S)[nH]c2ncccc2c1=O` (stereo not given), the cytotoxicity was 33.2% (inactive).
To `O=S(=O)(c1ccccc1C(F)(F)F)N1CCC(n2cnc3ccccc32)CC1` belongs -0.9% (inactive); to `COCCNC(=O)C1(C)C=CCN1C(C)=O` (stereo not given), -17.3% (inactive).
The value for `Cc1ccc(N2CCN(S(=O)(=O)c3ccc(F)cc3)CC2)c(C)c1` was -3.9% (inactive); that for `CNC(=O)c1ncnnc1N(C)C(=O)NCc1ccccc1` was -2.1% (inactive); that for `CCOc1cc(N2CCOCC2)c(OCC)cc1NC(=O)CCS(=O)(=O)c1ccc(Cl)cc1` was 6.9% (inactive).
To `O=C(c1ccc2c3c(cccc13)CC2)N1CCOCC1` belongs -18.7% (inactive); to `O=C(CSc1nnc(COc2ccc(F)cc2)o1)N1c2ccccc2CCc2ccccc21`, -8% (inactive).
For the molecule `COc1cc(C2CC(=O)c3cnc(N)nc3C2)cc(OC)c1OC` (stereo not given), the cytotoxicity is 0.9% (inactive).
The value for `CC(C)(C)c1ccc(Oc2cccc(C3CC(=O)C(C4NCCc5ccccc54)C(=O)C3n3cncn3)c2)cc1` (stereo not given) was -1.9% (inactive); that for `CN(C)CCCNC(CC(=O)Nc1ccc(Cl)cc1)C(=O)O` (stereo not given) was -0.1% (inactive); that for `COc1cccc(Oc2cn[nH]c2-c2ccc(OC)cc2O)c1` was 19.1% (inactive).
The value for `COc1ccc(-n2c3c(cc(C(=O)Nc4ccc(C)cc4)c2=O)C(=O)CCC3)cc1` was 14.6% (inactive); that for `C=CCN1C(=O)S/C(=C/c2ccsc2)C1=O` was 2.6% (inactive).
To `CCN(CC)C(=O)CN(C#N)c1nc(NC(C)C)nc(NC(C)C)n1` belongs -2% (inactive); to `Cc1cc(C(=O)CSc2nnc(-c3cccs3)n2Cc2ccccc2)c(C)n1C`, 4.7% (inactive).
Take `N=c1n(CCN2CCOCC2)c2ccccc2n1CC(=O)c1ccc(Cl)c(Cl)c1`: the cytotoxicity was 80.5% (active).
The value for `CN1CCN(Cc2cc(COCc3ccccc3)c3cccnc3c2O)CC1` was 43.1% (inactive); that for `COc1ccccc1-c1nnc2sc(-c3ccc(N(C)C)cc3)nn12` was 33.1% (inactive); that for `Cc1ccc(NC(=O)/C(C#N)=C/c2cccs2)c(C)c1` was -7.9% (inactive).
The value for `CCOC(=O)c1[nH]c(C)c(C(=O)Nc2ccc(F)cc2)c1C` was -9.3% (inactive); that for `COc1ccc(S(=O)(=O)Cc2ccc(C(=O)N3CCN(c4cccc(C)c4)C(C)C3)o2)cc1` (stereo not given) was 52.2% (active); that for `COc1ccc2nc(NCc3ccccc3)[nH]c2c1` was 24.9% (inactive).

The record behind these values is PubChem BioAssay AID620 (Sanford-Burnham Center for Chemical Genomics, 2007).
